In PubChem BioAssay AID624052 (National Center for Advancing Translational Sciences (NCATS), 2012):
The source made the active and inactive calls.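 How the source made its calls: active means IC50 at or below 10 µM; inconclusive means IC50 above 10 µM but below 20 µM; inactive means IC50 of 20 µM or more.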

target: Neuropeptide S receptor (Homo sapiens) (UniProt Q6W5P4); experiment: Robust Characterization of Calcium Signal Transduction Antagonists of the Neuropeptide S Receptor: SAR; conditions: CHO-NPSR cells, NPS-induced calcium fluorescence (FDSS)
Text: Neuropeptide S receptor (NPSR), previously known as GPR154, is a recently de-orphanized G protein coupled receptor. Its endogenous ligand is the 20 amino acids peptide Neuropeptide S (NPS). […] NPS and its receptor are found in various tissues. Specifically they are highly expressed in brain areas that have been implicated in modulation of arousal, stress and anxiety. Central administration of NPS in mice produces an unusual profile of activity by inducing wakefulness and arousal, while at the same time suppressing anxiety. Therefore, NPSR may represent a novel drug target for the treatment of sleep and anxiety disorders. To identify NPSR antagonists, we developed a cell-based assay with transfected NPS receptor. NPS can stimulate the production of cAMP as well as release intracellular calcium in Chinese hamster ovary cells stably expressing NPS receptor. This change in intracellular calcium can be detected using a calcium indicator dye on a calcium imaging plate reader system (FDSS). This particular assay uses a high density of sampling across concentration-response space to establish more confidence estimates of potency. NIH Chemical Genomics Center [NCGC] NIH Molecular Libraries Probe Production centers Network [MLPCN] MLPCN Grant: DA026210 Assay Submitter (PI): Heilig, Markus Alexander
A Chinese hamster ovary (CHO) cell line stably expressing the NPS receptor (CHO-NPSR) was obtained from Dr. Heilig lab at NIAAA and maintained in F-12 Kaighn's media (Invitrogen, Carlsbad, CA, 21127) supplemented with 10 % FBS, 100 units/ml penicillin, 100 ug/ml streptomycin and 250 ug/ml geneticin at 37C, 5% CO2 in a humidified atmosphere. Before the assay, aliquots of cells were frozen and stored at -135C. The assay was performed on a FDSS-7000 kinetic plate reader in 1536-well format. For both agonist (1-220s) and antagonist (221-400s) phases, the maximums of kinetic fluorescence responses were converted separately into text files using the instrument's software data export utility. Data for agonist response were normalized to the controls for basal activity (DMSO only) and 100% activation (NPS). Data for antagonist response were normalized to the controls for basal activity (DMSO only) and 100% inhibition (No NPS control). AC50 values were determined from concentration-response data modeled with the standard Hill equation. NPS 1536-well FDSS assay protocol: (1) Frozen CHO-NPSR cells were thaw, washed once with fresh media and resuspended in F-12 Kaighn's media supplemented with 10 % FBS, 100 units/ml penicillin and 100 ug/ml streptomycin. Cells were plated at 3 ul/well (1200 cells) to black, clear-bottom, tissue-culture treated 1536-well plates, and then cultured at 37C, 5 % CO2 for 16 to 30 hours. […]

Neuropeptide S receptor (Homo sapiens), sequence (Q6W5P4 whole entry, looked up): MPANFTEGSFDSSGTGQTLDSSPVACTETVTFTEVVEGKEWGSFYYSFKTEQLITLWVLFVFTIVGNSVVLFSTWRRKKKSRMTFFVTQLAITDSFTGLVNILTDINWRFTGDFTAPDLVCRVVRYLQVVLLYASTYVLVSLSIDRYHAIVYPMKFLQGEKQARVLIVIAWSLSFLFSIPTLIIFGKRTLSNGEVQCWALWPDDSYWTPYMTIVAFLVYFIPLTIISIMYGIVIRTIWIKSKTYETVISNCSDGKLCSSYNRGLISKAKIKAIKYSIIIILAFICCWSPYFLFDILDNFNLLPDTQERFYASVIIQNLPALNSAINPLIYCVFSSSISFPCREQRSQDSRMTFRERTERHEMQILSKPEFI

IC50, active:
COc1ccc(C2c3c(ncn(CCN4CCOCC4)c3=N)Oc3ccc4ccccc4c32)cc1OC (centres undefined) 4940 nM
CCC(C)(CCN1CCOCC1)N(Cc1cc2ccccc2n(C)c1=O)C(=O)C1CCCCC1 (centres undefined) 57.8 nM
O=C1OC(c2ccccc2)(c2ccccc2)N2CCN(C(=O)NCc3ccc(F)cc3)CC12 (centres undefined) 570 nM
Cc1c(P(=S)(c2ccccc2)c2ccccc2)[n+]2ccccc2n1C/C=C/c1ccccc1 36.5 nM
